Assay outcomes from PubChem.
ELG1 genotox: qHTS screen for small molecules that induce genotoxicity in human embryonic kidney (HEK293T) cells expressing luciferase-tagged ELG1 | HEK293T ELG1-luciferase reporter, luminescence, 16 h | Potency, µM (doses to about 46 µM), most hits filed as activators | hit rate 1.3% among 330,000; also: nearly all actives have a fitted effect of over 60% in size
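Genotoxicity was scored as increased ELG1-luciferase reporter signal, measured by ONE-Glo luminescence (30 min, room temperature). Compound or vehicle exposure of the HEK293T reporter cells lasted 16 hr at 37°C.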
FLuc counter: qHTS profiling assay for firefly luciferase inhibitor/activator using purifed enzyme and Km concentrations of substrates (counterscreen for miR-21 project) | Luciferin 4-monooxygenase (Photinus pyralis), P08659 | purified FLuc, Km substrates, luminescence inhibition | Potency, µM (top dose mostly 57.5 µM), most hits filed as inhibitors | hit rate 6.9% among 360,000 | AID 588342, 2011; also: nearly all actives have a fitted effect of over 55% in size
Target sequence (P08659 whole entry, looked up): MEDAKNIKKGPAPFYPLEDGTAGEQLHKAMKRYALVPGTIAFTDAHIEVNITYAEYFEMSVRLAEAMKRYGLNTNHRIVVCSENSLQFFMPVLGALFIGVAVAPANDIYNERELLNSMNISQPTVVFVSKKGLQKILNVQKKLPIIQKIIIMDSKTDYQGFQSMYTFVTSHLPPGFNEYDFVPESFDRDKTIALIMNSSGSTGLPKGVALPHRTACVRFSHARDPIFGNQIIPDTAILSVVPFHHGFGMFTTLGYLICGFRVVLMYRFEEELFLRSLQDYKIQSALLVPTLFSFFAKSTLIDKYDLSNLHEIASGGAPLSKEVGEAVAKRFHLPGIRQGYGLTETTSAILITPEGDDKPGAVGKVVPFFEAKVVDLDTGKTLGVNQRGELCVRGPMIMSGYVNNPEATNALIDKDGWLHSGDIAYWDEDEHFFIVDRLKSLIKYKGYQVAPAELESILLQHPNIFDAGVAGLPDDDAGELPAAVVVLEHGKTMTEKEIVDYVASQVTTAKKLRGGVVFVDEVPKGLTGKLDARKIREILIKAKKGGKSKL
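Purified P. pyralis luciferase, 10 nM final, with Km-level 10 uM D-luciferin and 10 uM ATP in 50 mM Tris acetate pH 7.5, 10 mM Mg acetate, 0.01% Tween-20, 0.05% BSA; 6-point qHTS titration about 60 µM downward; luminescence read.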
Rab9 promoter act: qHTS Assay for Rab9 Promoter Activators; Huh7 Rab9 promoter-luciferase reporter, luminescence, 24 h; Potency, µM (highest dose often 9.22 µM), actives largely listed as activators; hit rate 2.8% among 320,000; AID 485297, 2010; also: nearly all actives have a fitted effect of over 60% in size
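Cells were plated at 1500 per well in reduced-serum medium with 10% FBS and left 2 h. Compound in DMSO was then added for 24 h at 37 °C. Reporter signal was read by luminescence after 10 min with luciferase detection reagent.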
SMN2 splice up: qHTS Assay for Enhancers of SMN2 Splice Variant Expression; hit rate 2.8% among 210,000; HEK293 SMN2-luciferase splicing reporter, luminescence, 30-36 h; Potency, µM (series often up to 46.1 µM), hits mostly activators; also: nearly all actives have a fitted effect of over 55% in size
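HEK293 cells carry an SMN2 […]–luciferase reporter in which exon 7 inclusion puts luciferase in frame. Cells were plated 10-12 h before compound addition, then incubated 30-36 h at 37C. ONE-Glo luminescence was read; sodium butyrate at 4.5 mM final served as control.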
NPC1 promoter act: qHTS Assay for NPC1 Promoter Activators; hit rate 2.4% among 320,000; AID 485313, 2010; Huh7 NPC1 promoter luciferase reporter, 24 h; Potency, µM (top dose mostly 9.22 µM), actives largely listed as activators; also: nearly all actives have a fitted effect of over 60% in size
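In 1536-well qHTS, Huh7 cells harboring an NPC1 promoter–luciferase construct received compound for 24 h; activation was quantified by luminescence following luciferase reagent addition.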
p53 reactivator: qHTS assay for re-activators of p53 using a Luc reporter; H1299 p53-A138V BP100-luciferase reporter, luminescence, 24 h; Potency, µM (titrated, usually from 92.2 µM), actives largely listed as activators; hit rate 0.063% among 320,000; AID 504706, 2011; also: nearly all actives have a fitted effect of over 45% in size
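H1299 (p53-null), stable ts p53-A138V + BP100-Luc; 1000 cells/well, Opti-MEM/10% FBS; cpd 4 pt, 1:5; 24 h, 37 deg C, 5% CO2; detection reagent 10 min RT; luminescence.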
Of the large screens only hits and unclear results are named; the others gave an inactive call. Rows were chosen to be rich in hits. Some 7.3% of all compounds tested hit in one or more screens of this group. Calls follow the shape of the dose curve; as a rule, active = well fitted curve in the direction sought with a large enough effect; inconclusive = small, poorly fitted or top-dose-only effect, or another doubt; inactive = no such curve, though single readings can be large; an effect the other way counts as inactive or inconclusive.

CC(C)NC(=O)N1CC[C@@]2(CCCN(S(C)(=O)=O)C2)C1	none (no result: ELG1 genotox, FLuc counter, Rab9 promoter act, NPC1 promoter act, p53 reactivator)
Cc1nc(NC(=O)c2ccccc2)sc1-c1csc(Nc2ccc(Cl)cc2Cl)n1	FLuc counter 9.53µM
O=C(N/N=C/c1ccccc1O)c1cccc2ccccc12	FLuc counter inconclusive, p53 reactivator inconclusive (no result: SMN2 splice up)
Cc1cnc(C(=O)Nc2ccc(OC(F)(F)F)cc2)cn1	none (no result: SMN2 splice up, p53 reactivator)
FC(c1nc2ccccc2[nH]1)C(F)(F)F (centres undefined)	none (no result: SMN2 splice up)
Cc1ccc(OCc2ccc([N+](=O)[O-])cc2)c([N+](=O)[O-])n1	none (no result: SMN2 splice up)
COc1ccccc1-n1c(/C=C/c2c(C)n(C)c3ccccc23)nc2ccccc2c1=O	none (no result: ELG1 genotox, Rab9 promoter act, NPC1 promoter act, p53 reactivator)
Cc1nc(NC(=O)c2ccccc2)sc1-c1csc(Nc2ccc(F)cc2)n1	FLuc counter 7.57µM
COc1ccc(S(=O)(=O)NCCS(=O)(=O)N2CCN(c3ccccc3F)CC2)cc1	none (no result: ELG1 genotox, Rab9 promoter act, SMN2 splice up, NPC1 promoter act, p53 reactivator)
CCn1c(C)nc2cc(C(=O)NNC(=S)Nc3ccccc3Cl)ccc21	ELG1 genotox inconclusive, FLuc counter 16.9µM, Rab9 promoter act inconclusive, SMN2 splice up inconclusive, NPC1 promoter act inconclusive, p53 reactivator inconclusive
c1ccc(CN2CCC(=NNc3nc4ccccc4[nH]3)CC2)cc1	FLuc counter 19µM
COC(=O)c1sccc1-c1ccc(/C=N/OC(=O)c2cccs2)o1	FLuc counter 5.4µM (no result: SMN2 splice up)
CC(C)(C)c1ccc(/C=C/C(=O)N2CCCCC2)cc1	ELG1 genotox inconclusive, FLuc counter 6.75µM, Rab9 promoter act 1.58µM, SMN2 splice up 12.6µM, NPC1 promoter act 3.98µM
COc1ccc(-n2c(-c3ccccc3F)nc3c(cnn3-c3ccc(C)cc3)c2=O)cc1	none (no result: ELG1 genotox, Rab9 promoter act, NPC1 promoter act, p53 reactivator)
O=C(N/N=C/c1cccs1)c1cc(-c2cccc3ccccc23)n[nH]1	FLuc counter 19µM, SMN2 splice up inconclusive, p53 reactivator inconclusive
Cc1ccc2nc(-c3ccc(C)c(NC(=O)CSc4ccc(Cl)cc4)c3)oc2c1	FLuc counter 5.36µM, SMN2 splice up inconclusive (no result: ELG1 genotox, Rab9 promoter act, NPC1 promoter act, p53 reactivator)
CCOc1ccccc1N1CC(c2nc3ccccc3n2CCCOc2ccccc2OC)CC1=O (centres undefined)	FLuc counter 16.9µM (no result: ELG1 genotox, Rab9 promoter act, NPC1 promoter act, p53 reactivator)
CCOc1ccc(CCNC(=O)c2ccc(-c3nc(COc4ccc(C)cc4)c(C)o3)cc2)cc1	none (no result: ELG1 genotox, Rab9 promoter act, NPC1 promoter act, p53 reactivator)
CCCCCCCCCCOCCC(=O)O	none (no result: ELG1 genotox, FLuc counter, Rab9 promoter act, NPC1 promoter act, p53 reactivator)
CC(=O)N1CCOc2cc(S(=O)(=O)NCc3ccccc3Cl)c(Cl)cc21	none (no result: ELG1 genotox, SMN2 splice up, p53 reactivator)
COc1cccc(NC(=O)/C=C/c2ccc([N+](=O)[O-])cc2)c1	FLuc counter 6.01µM, Rab9 promoter act inconclusive, NPC1 promoter act inconclusive (no result: SMN2 splice up)
CCOc1cc(/C=N/Nc2nc3ccccc3[nH]2)cc(Br)c1OCC(=O)N(C)C	FLuc counter 23.9µM
Cc1ccc(NC(=O)COc2ccc3c(c2)CCC3)nc1	ELG1 genotox 9.2µM, FLuc counter 9.5µM, Rab9 promoter act inconclusive, NPC1 promoter act inconclusive (no result: SMN2 splice up)
CCOC(=O)CCc1c(C)c2ccc(OCc3ccc([N+](=O)[O-])cc3)cc2oc1=O	p53 reactivator inconclusive
O=C(CN1C(=O)CCc2cc(S(=O)(=O)N3CCOCC3)ccc21)NCc1ccccc1Cl	none (no result: ELG1 genotox, Rab9 promoter act, SMN2 splice up, NPC1 promoter act, p53 reactivator)
Cc1nc(NC(=O)c2ccccc2)sc1-c1csc(Nc2ccc(Cl)cc2)n1	FLuc counter 8.49µM
CCOC(=O)CNC(=O)O[C@@H]1C(=O)c2cc(Br)ccc2O[C@H]1c1cccc(OC)c1	none (no result: ELG1 genotox, FLuc counter, Rab9 promoter act, NPC1 promoter act, p53 reactivator)
Cc1ccccc1C(=O)Nc1sc2c(c1C(=O)O)CCC2	FLuc counter 19µM
Oc1ccc(NCc2ccc(OCc3ccccc3)cc2)cc1	ELG1 genotox inconclusive, FLuc counter 26.9µM, p53 reactivator inconclusive
COc1cccc(Cc2nc3ccccc3nc2SCC(=O)N2CCCc3ccccc32)c1	none (no result: ELG1 genotox, Rab9 promoter act, SMN2 splice up, NPC1 promoter act, p53 reactivator)
